Test [1] in a line: qHTS to identify inhibitors of the type 1 interferon - major histocompatibility complex class I in skeletal muscle: primary screen against the NCATS Pharmaceutical Collection (AID 1347407).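 Also: luminescence of HiBiT knocked into endogenous HLA-B as interferon-induced MHC class I level.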 A digest of the protocol:
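HLA-B HiBiT myoblasts, dexamethasone-free growth medium + 4 ng/ml IFN-b; compounds pinned 1 h after seeding, […] from 46 uM; 24 h, 37 C, 5% CO2; lytic HiBiT detection, 10 min RT, luminescence.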
On the technique in general: qHTS replaces the single test concentration by a dilution series.

The target of test [2] is Protein phosphatase 1D (Homo sapiens) (UniProt O15297). The test can be described thus: RapidFire Mass Spectrometry qHTS Assay for Modulators of WT P53-Induced Phosphatase 1 (WIP1) (AID 1347424). Also: series mostly up to about 63 µM. A digest of the protocol:
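RapidFire MS readout of dephosphorylated VEPPL-S-QETFS product, with 1 uM isotope-labelled peptide standard. Reaction: 10 nM WIP1, 2 uM phosphopeptide substrate, 5 min, room temperature, after 1 h compound preincubation; stopped with 0.5% formic acid.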

The target is the same in test [3]. Put plainly: Rhodamine-PBP qHTS Assay for Modulators of WT P53-Induced Phosphatase 1 (WIP1) (AID 1347425). The method in brief: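 The read-out is the change in Rhodamine-PBP fluorescence (f1 - f0, ex 525/em 598 nm) as Pi is released, read each minute for 11 min. Final reaction: 5 nM WIP1, 10 uM phosphopeptide VEPPL-pS-QETFS, 10 uM Rh-PBP, 50 mM Tris-HCl pH 7.5, 30 mM MgCl2. Compound was preincubated with enzyme for 1 hour at room temperature.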

The nature of test [4]: Primary qHTS for inhibitors of La Crosse Virus (LACV) - induced cell death in SH-SY5Y cells (AID 1508616).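 Also: top concentration of the series differs between compounds; higher means more rescue of cells from virus-induced death.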 The method in brief: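 Cytopathicity rescue screen: compounds pinned onto SH-SY5Y cells, which are then infected with LACV (MOI 0.01) and held 6 days at 37C. Percent activity is scaled between infected DMSO control and uninfected DMSO control.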
For test [5], the target named is Calcium and integrin-binding protein 1 (Homo sapiens) (UniProt Q99828). Put plainly: Primary qHTS for Identification of Calcium Integrin Binding Protein 1 (CIB1) Competitor (AID 1508620). Also: top concentration of the series differs between compounds. A digest of the protocol: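 Fluorescence polarization competition: GST-tagged CIB1 (1 uM final) preincubated with compound 15 min at room temperature, then FITC-labelled alphaIIb peptide (100 nM final) added. After 15 min at room temperature, polarization read at Ex 480/Em 540.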
Sequence of Calcium and integrin-binding protein 1 (Homo sapiens) (Q99828 whole entry, looked up): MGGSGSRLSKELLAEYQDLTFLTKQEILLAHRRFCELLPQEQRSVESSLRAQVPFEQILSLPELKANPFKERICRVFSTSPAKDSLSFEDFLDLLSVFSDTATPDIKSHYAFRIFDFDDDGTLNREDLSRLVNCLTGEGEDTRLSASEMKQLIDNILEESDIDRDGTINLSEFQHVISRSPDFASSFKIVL

The nature of test [6]: Primary qHTS for small molecule stabilizers of the endoplasmic reticulum resident proteome: Secreted ER Calcium Modulated Protein (SERCaMP) assay (AID 1508630). A digest of the protocol:
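The SH-SY5Y reporter protocol was run at 3 concentrations up to 38.3 uM (primary) or 11 concentrations (follow-up): 16 h compound, 100 nM thapsigargin for 4 h, then extracellular luciferase luminescence.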

A short description of test [7]: A High-Content qHTS Against Drug Library for the Identification of Small Molecules that Inhibit DYT1 Early Onset Primary Dystonia-Associated Cell Pathology (AID 1645839; calls by dose curve; also: series mostly up to about 46 µM). The method in brief:
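Cells were seeded and left for 24 h, then dosed with compound alongside tetracycline induction of mutant EGFP-TorsinA. They were incubated for 48 h, fixed in 4% paraformaldehyde, permeabilized and imaged for mislocalization (%pathology) and cell count.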

Test [8] concerns the target Cytochrome P450 2C9 (Homo sapiens) (UniProt P11712). The test can be described thus: Cytochrome P450 family 2 subfamily C member 9 (CYP2C9) small molecule antagonists: luciferase biochemical (cell-free) qHTS assay (AID 1645842; active = well fitted curve in the direction sought with a large enough effect in the repeat runs; an effect the other way counts as inactive or inconclusive; also: nearly all actives have a fitted effect of over 55% in size; also: potency is read from the fitted curve at half-maximal effect). The method in brief:
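P450-Glo CYP2C9 system: proluciferin substrate with enzyme in mix containing 0.4% BSA, 10 min at room temperature, then NADPH regeneration solution added and incubated 1 h at 37C. Detection reagent stopped reaction; luminescence read after 20 min as RLU.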

A short description of test [9]: Primary qHTS for inhibitors of nuclear receptor binding SET domain protein 2 (NSD2) in an isogenic RCH-ACV NSD2 p.E1099K mutant (9B) (AID 1645876). Also: nearly all actives have a fitted effect of over 70% in size.
The nature of test [10]: Primary qHTS for inhibitors of nuclear receptor binding SET domain protein 2 (NSD2) in an RCH-ACV wild type WT cells (2C) (AID 1645877). Also: nearly all actives have a fitted effect of over 70% in size.
Test [11] deals with Cytochrome P450 2D6 (Homo sapiens) (UniProt P10635). Put plainly: Cytochrome P450 family 2 subfamily D member 6 (CYP2D6) small molecule antagonists: luciferase biochemical (cell-free) qHTS assay (AID 1645840; active = well fitted curve in the direction sought with a large enough effect in the repeat runs; an effect the other way counts as inactive or inconclusive; also: nearly all actives have a fitted effect of over 55% in size; also: potency is read from the fitted curve at half-maximal effect). A digest of the protocol:
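P450-Glo CYP2D6 system: proluciferin substrate converted by enzyme to luciferin, read by luminescence proportional to activity. Enzyme-substrate mix with compound 10 min at room temperature, then NADPH regeneration 1 h before detection reagent.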

Results filed as inconclusive are left out. A number with no mark means an inactive call. Active and inactive are the calls of the source. Unless noted, calls follow the shape of the dose curve; as a rule, active = well fitted curve in the direction sought with a large enough effect; inconclusive = small, poorly fitted or top-dose-only effect, or another doubt; inactive = no such curve, though single readings can be large; an effect the other way counts as inactive or inconclusive.

Sequence of Protein phosphatase 1D (Homo sapiens) (O15297 whole entry, looked up): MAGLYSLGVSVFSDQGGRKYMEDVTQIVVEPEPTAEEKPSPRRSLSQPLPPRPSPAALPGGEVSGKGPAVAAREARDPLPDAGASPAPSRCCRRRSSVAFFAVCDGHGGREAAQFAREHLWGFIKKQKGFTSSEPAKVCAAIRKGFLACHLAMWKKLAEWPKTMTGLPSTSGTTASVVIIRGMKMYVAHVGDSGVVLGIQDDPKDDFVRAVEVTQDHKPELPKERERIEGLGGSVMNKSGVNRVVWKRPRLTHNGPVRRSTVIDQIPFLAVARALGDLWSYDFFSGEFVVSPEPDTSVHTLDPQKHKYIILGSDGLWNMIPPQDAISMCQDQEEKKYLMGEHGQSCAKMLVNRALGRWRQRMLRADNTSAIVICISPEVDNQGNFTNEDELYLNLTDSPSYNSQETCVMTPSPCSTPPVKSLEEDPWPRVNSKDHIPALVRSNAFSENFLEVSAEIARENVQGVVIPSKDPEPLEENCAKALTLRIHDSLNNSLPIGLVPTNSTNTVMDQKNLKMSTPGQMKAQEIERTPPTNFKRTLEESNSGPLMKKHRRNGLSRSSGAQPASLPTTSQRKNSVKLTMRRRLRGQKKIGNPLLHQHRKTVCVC
Sequence of Cytochrome P450 2D6 (Homo sapiens) (P10635 whole entry, looked up): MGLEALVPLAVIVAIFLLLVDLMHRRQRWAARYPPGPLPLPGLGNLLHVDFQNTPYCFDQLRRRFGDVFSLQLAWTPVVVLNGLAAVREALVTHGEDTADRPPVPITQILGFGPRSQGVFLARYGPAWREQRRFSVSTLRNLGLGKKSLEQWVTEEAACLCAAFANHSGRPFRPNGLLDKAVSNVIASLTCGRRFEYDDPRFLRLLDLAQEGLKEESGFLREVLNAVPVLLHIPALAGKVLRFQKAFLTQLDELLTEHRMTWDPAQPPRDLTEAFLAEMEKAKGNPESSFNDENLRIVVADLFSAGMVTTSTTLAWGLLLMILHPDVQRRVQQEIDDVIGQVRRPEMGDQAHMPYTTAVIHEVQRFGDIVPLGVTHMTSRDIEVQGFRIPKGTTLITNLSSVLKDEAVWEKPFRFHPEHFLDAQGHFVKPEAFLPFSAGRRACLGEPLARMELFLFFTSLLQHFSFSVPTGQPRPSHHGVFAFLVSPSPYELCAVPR
Sequence of Cytochrome P450 2C9 (Homo sapiens) (P11712 whole entry, looked up): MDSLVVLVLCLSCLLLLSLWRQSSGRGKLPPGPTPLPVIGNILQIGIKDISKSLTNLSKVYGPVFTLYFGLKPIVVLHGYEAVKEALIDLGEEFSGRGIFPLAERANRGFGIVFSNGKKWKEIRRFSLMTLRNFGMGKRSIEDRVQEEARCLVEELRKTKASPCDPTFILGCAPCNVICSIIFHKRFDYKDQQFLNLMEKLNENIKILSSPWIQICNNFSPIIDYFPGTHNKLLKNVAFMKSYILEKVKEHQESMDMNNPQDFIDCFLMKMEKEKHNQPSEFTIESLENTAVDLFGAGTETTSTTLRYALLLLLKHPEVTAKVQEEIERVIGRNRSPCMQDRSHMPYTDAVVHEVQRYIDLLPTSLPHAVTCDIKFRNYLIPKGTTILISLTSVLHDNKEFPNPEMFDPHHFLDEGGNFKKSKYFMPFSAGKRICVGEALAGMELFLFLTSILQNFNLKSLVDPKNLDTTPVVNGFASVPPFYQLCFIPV

Turning to `CC(=O)NCc1c(I)c(NC(C)=O)c(I)c(C(=O)O)c1I`, the molecule was classed as inactive in test [1], in [2], in [3], in [4], in [5] and in test [6]. The Potency result in [7], in test [8], in test [9] and in test [10] was “inactive” in each case.

Turning to `Cc1cc(C)c(NC(=O)CN(CC(=O)O)CC(=O)O)c(C)c1Br`, the molecule was called inactive in [1], in [2], in test [3], in [4], in [5] and in test [6]. Also, the Potency entry in [7], in test [11], in test [8], in test [9] and in test [10] was “inactive” throughout.

With `CC(=O)Nc1ccccc1`, the molecule was called inactive in [1], in test [2], in [3], in [4], in test [5] and in test [6]. Also, the Potency entry in test [7], in [11], in test [8], in test [9] and in [10] was “inactive” each time.

Regarding `C[C@@H]1CCC[C@H](C)N1`, the call in [1], in [2], in [3], in [4], in test [5] and in [6] was inactive. Moreover, the Potency result in [7], in test [11], in test [8], in test [9] and in [10] was “inactive” in each case.

Regarding `CCCCCCCC(=O)OCC(O)CO` (stereo not drawn), the result in [1], in [2], in [3], in test [4], in [5] and in [6] was inactive. For the same molecule, the Potency result in test [7], in test [11], in [9] and in test [10] was “inactive” in each case.

For the molecule `Cc1[nH]c(C)c(Cl)c(=O)c1Cl`, the result in test [1], in test [2], in test [3], in [4], in [5] and in test [6] was inactive. Also, the Potency result in [7], in [11], in [8], in [9] and in test [10] was “inactive” each time.

Take `CC(CSC(=O)c1ccccc1)C(=O)N1C[C@@H](Sc2ccccc2)C[C@H]1C(=O)O` (stereo partly drawn): the call in test [1], in [2], in [3], in [4], in test [5] and in test [6] was inactive. Moreover, the Potency result in test [7], in test [11], in [8], in test [9] and in test [10] was “inactive” in each case.

Turning to `NS(=O)(=O)c1cc2c(cc1C(F)(F)F)NCNS2(=O)=O`, the call in test [1], in [2], in [3], in test [4], in test [5] and in test [6] was inactive. Moreover, the Potency result in test [7], in test [8], in test [9] and in test [10] was “inactive” throughout.

As to `CC[N+](C)(CC)CCOC(=O)C1c2ccccc2Oc2ccccc21`, the molecule was classed as inactive in test [1], in test [2], in [3], in test [4] and in test [5]. For the same molecule, the Potency result in [7], in test [8] and in [9] was “inactive” throughout. For the same molecule, the Potency in [11] was 4.36 µM (active).

Regarding `CC1(C)S[C@@H]2[C@H](NC(=O)C(C(=O)O)c3ccccc3)C(=O)N2[C@H]1C(=O)O` (stereo partly drawn), the call in test [1], in [2], in [3], in [4] and in test [5] was inactive. The Potency entry in test [7], in test [11], in [8] and in [9] was “inactive” each time.

As for `NC(=O)c1ccc([N+](=O)[O-])cc1Cl`, the result in test [1], in test [2], in [3], in [4], in [5] and in test [6] was inactive. The Potency result in [11] and in test [8] was “inactive” in each case.

Turning to `CN1C(C)(C)CCCC1(C)C`, the call in test [1], in test [2], in [3], in test [4], in [5] and in test [6] was inactive. For the same molecule, the Potency in test [11] is 3.89 µM (active). The Potency entry in [9] and in [10] was “inactive” in each case.

Turning to `CC(C)=CCC/C(C)=C/CO`, the molecule was called inactive in test [1], in [2], in [3], in [4], in [5] and in test [6]. Moreover, the Potency result in [7], in test [9] and in test [10] was “inactive” each time.

Take `O=C(NCCCN1CCOCC1)c1ccc(Cl)cc1`: the molecule was classed as inactive in [1], in test [2], in test [3], in test [4], in test [5] and in test [6]. In addition, the Potency in test [11] is 2.72 µM (active). In addition, the Potency result in [8], in test [9] and in [10] was “inactive” in each case.

As to `CCCNC(C)(C)COC(=O)c1ccccc1`, the molecule was called inactive in test [1], in test [2], in test [3], in test [4], in [5] and in [6]. The Potency result in [7], in [9] and in test [10] was “inactive” each time.

On to `OCC(O)CS` (stereo not drawn), for which the molecule was called inactive in test [1], in [2], in test [3], in test [4] and in test [5]. The Potency result in [7], in [11], in test [8] and in test [9] was “inactive” each time.

For the molecule `COC(=O)c1ccccc1C(=O)c1ccc(OCCN2CCCCC2)cc1`, the result in test [1], in test [2], in test [3], in [4], in test [5] and in test [6] was inactive. The Potency in [11] is 11 µM (active). Moreover, the Potency result in [8], in test [9] and in test [10] was “inactive” in each case.

With `COc1ccc(C(=O)NCc2ccc(OCCN(C)C)cc2)cc1OC`, the result in [1], in test [2], in [3], in test [4], in [5] and in test [6] was inactive. Further, the Potency result in test [11], in test [8], in test [9] and in test [10] was “inactive” in each case.

With `O=C1c2ccccc2S(=O)(=O)N1CCCCN1CCN(c2ncccn2)CC1`, the call in test [1], in test [2], in [3], in test [4], in test [5] and in test [6] was inactive. The values for the Potency in test [11] and in test [8] were 0.871 µM (active) and 11 µM (active), respectively. In test [9], the Potency entry was “inactive”.

Regarding `O=c1[nH]c2cc(C(F)(F)F)c(N3CCOCC3)cc2n(CP(=O)(O)O)c1=O`, the call in test [1], in [2], in test [3], in [4], in test [5] and in [6] was inactive. The Potency result in test [11] and in test [8] was “inactive” throughout.

Turning to `OC[C@@H](O)[C@@H](O)[C@H](O)[C@H](O)CO`, the outcome in test [1], in test [2], in test [3], in test [4], in [5] and in test [6] was inactive. The Potency result in test [11] and in [8] was “inactive” throughout.

For the molecule `Cc1c(NC(=O)c2cccnc2)c(=O)n(-c2ccccc2)n1C`, the result in test [1], in [2], in test [3], in test [4] and in test [5] was inactive. Besides, the Potency result in test [7], in [11] and in test [8] was “inactive” throughout.

Take `CC(C)C[C@@H](N)C(=O)O`: the molecule was called inactive in test [1], in test [2], in test [3], in test [4], in test [5] and in test [6]. Moreover, the Potency entry in test [9] and in [10] was “inactive” each time.

Take `CCOC(=O)[C@H](CCc1ccccc1)N[C@@H](C)C(=O)N1Cc2cc(OC)c(OC)cc2C[C@H]1C(=O)O`: the molecule was classed as inactive in test [1], in [2], in test [3], in [4], in test [5] and in test [6]. Further, the Potency result in test [11], in test [9] and in test [10] was “inactive” in each case. Further, in [8], the Potency is 12.3 µM (active).

The values above are taken from PubChem BioAssay (NCATS).
